Read-out in test [1]: Monokine induced gamma interferon (MIG), CXCL9 (gene 4283)
Description: BSK_3C_MIG: BioMAP Diversity Plus: 3C Assay for Monokine induced gamma interferon (MIG) Biomarker Activity (AID 2283021).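 For AC50: MIG protein level measured by immunoassay in the treated endothelial cultures.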 Particulars: primary human endothelial cells (HUVEC); actives raise or lower the signal. Summed up:
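ELISA-measured MIG in dosed HUVEC 3C cultures at 24 h, analysed by bidirectional fitting with DMSO defining baseline activity.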

The target of test [2] is human Vitamin D Receptor (VDR), VDR (gene 7421) (UniProt P11473). As to the kind of experiment: ATG_VDR_TRANS: Attagene TRANS-FACTORIAL HepG2 Assay for human Vitamin D Receptor (VDR) (AID 2283022; active = hit-call score of the fitted dose curve at least 0.9, where 1 is the maximum). Summed up:
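Multiplexed TRANS reporter in HepG2; 24 h treatment; reporter mRNA by RT-PCR plus capillary electrophoresis; upregulation scored relative to DMSO.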

Test [3] in a line: BSK_3C_SRB: Viability Assessment in the BioMAP Diversity Plus: 3C Assay (AID 2283023).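 Note: cells read 24 h after compound dosing; fitted both ways against DMSO so a hit may be signal rise or drop.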 The following applies: primary human endothelial cells (HUVEC). In a few lines:
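Overt cytotoxicity is gauged in parallel confluent HUVEC cultures by SRB total-protein staining at the time of biomarker measurement, 24 h after dosing. Gain or loss of signal is fitted versus DMSO.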

Read-out in test [4]: Matrix Metallopeptidase 1 (MMP1), MMP1 (gene 4312)
Description: BSK_BE3C_MMP1: BioMAP Diversity Plus: BE3C Assay for Matrix Metallopeptidase 1 (MMP1) Biomarker Activity (AID 2283024). Particulars: primary human bronchial epithelial cells; actives raise or lower the signal. Summed up:
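In this multiplexed primary-cell system, human bronchial epithelium received chemicals for 24 h before an ELISA for MMP1. Values reflect bidirectional fits normalised to the DMSO baseline.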

Read-out in test [5]: Pselectin, SELP (gene 6403)
As to the kind of experiment: BSK_4H_Pselectin: BioMAP Diversity Plus: 4H Assay for Pselectin Biomarker Activity (AID 2283026). Particulars: primary human endothelial cells (HUVEC); actives raise or lower the signal. In a few lines: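 Bidirectional fits against DMSO gave the endpoint. Cells: primary human umbilical vein endothelium, chemical-treated for 24 h before ELISA detection of P-selectin.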

The nature of test [6]: BSK_4H_SRB: Viability Assessment in the BioMAP Diversity Plus: 4H Assay (AID 2283027).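 For AC50: curves fitted both ways versus DMSO so AC50 may be loss or gain.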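 Note: cells exposed to compound for 24 h before staining.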 Particulars: primary human endothelial cells (HUVEC). Summed up:
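HUVEC, 24 h post-dose; 10% TCA fix, 0.1% SRB stain, A560 nm. Total protein = overt cytotoxicity, parallel to biomarker read. Bidirectional fit vs DMSO baseline.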

Test [7] in a line: BSK_BE3C_SRB: Viability Assessment in the BioMAP Diversity Plus: BE3C Assay (AID 2283028).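 For AC50: fitted both ways so AC50 may mark signal gain or loss versus DMSO.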 Particulars: primary human bronchial epithelial cells. In a few lines: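 SRB total-protein staining (0.1%, after TCA fixation) of chemically dosed human bronchial epithelial primary cells at 24 h; DMSO serves as the negative control for bidirectional curve fitting.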
Read-out in test [8]: Thrombomodulin, THBD (gene 7056)
Description: BSK_3C_Thrombomodulin: BioMAP Diversity Plus: 3C Assay for Thrombomodulin Biomarker Activity (AID 2283029). The following applies: primary human endothelial cells (HUVEC); actives raise or lower the signal. Summed up:
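In a multiplexed primary-cell system, human umbilical vein endothelium received chemical and was assayed 24 h later for thrombomodulin by ELISA. Parallel cultures were SRB-stained (0.1% SRB after 10% TCA fixation, read at 560 nm) to flag cytotoxicity.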

Read-out in test [9]: Urokinase-type plasminogen activator receptor (uPAR), PLAUR (gene 5329)
Description: BSK_4H_uPAR: BioMAP Diversity Plus: 4H Assay for Urokinase-type plasminogen activator receptor (uPAR) Biomarker Activity (AID 2283030). Particulars: primary human endothelial cells (HUVEC); actives raise or lower the signal. Summed up: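 Endpoint derived via bidirectional curve fitting against DMSO baseline; readout was ELISA detection of uPAR on umbilical vein endothelial cells at 24 h post-treatment, with SRB-stained parallel cultures assessing cytotoxicity.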

Read-out in test [10]: Vascular endothelial growth factor receptor 2 (Homo sapiens) (UniProt P35968)
As to the kind of experiment: BSK_4H_VEGFRII: BioMAP Diversity Plus: 4H Assay for Vascular endothelial growth factor receptor 2 (VEGFR2) Biomarker Activity (AID 2283031).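 For AC50: cell-surface VEGFR2 protein level quantified by ELISA.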 Particulars: primary human endothelial cells (HUVEC); actives raise or lower the signal. In a few lines:
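In this multiplexed HUVEC system, biomarker ELISA was performed after 24 h chemical exposure. Parallel SRB staining (TCA fixation, 560 nm) tracked cytotoxicity; DMSO served as baseline.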

Read-out in test [11]: Human Leukocyte Antigen - DR isotype (HLADR), HLA-DRA (gene 3122)
Description: BSK_BE3C_HLADR: BioMAP Diversity Plus: BE3C Assay for Human Leukocyte Antigen - DR isotype (HLADR) Biomarker Activity (AID 2283032). Particulars: primary human bronchial epithelial cells; actives raise or lower the signal. In a few lines: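 BioMAP BE3C format: human bronchial epithelium, 24 h compound treatment, ELISA detection of HLA-DR, with bidirectional analysis relative to DMSO.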

Read-out in test [12]: Vascular cell adhesion molecule 1 (VCAM1), VCAM1 (gene 7412)
As to the kind of experiment: BSK_4H_VCAM1: BioMAP Diversity Plus: 4H Assay for Vascular cell adhesion molecule 1 (VCAM1) Biomarker Activity (AID 2283033).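 For outcome: cell-surface VCAM-1 protein measured by ELISA.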 Particulars: primary human endothelial cells (HUVEC); actives raise or lower the signal. Summed up:
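In this human endothelial (HUVEC) system, biomarker ELISA was run 24 h after compound addition, and total protein in parallel wells was assessed by SRB at 560 nm; DMSO served as negative control.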

Read-out in test [13]: Interferon-gamma inducible Protein 10 (IP10), CXCL10 (gene 3627)
As to the kind of experiment: BSK_BE3C_IP10: BioMAP Diversity Plus: BE3C Assay for Interferon-gamma inducible Protein 10 (IP10) Biomarker Activity (AID 2283034). The following applies: primary human bronchial epithelial cells; actives raise or lower the signal. In a few lines:
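BE3C cells (human bronchial epithelial, primary); 24 h exposure; ELISA for IP-10; DMSO-referenced bidirectional fit.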

Read-out in test [14]: Monokine induced gamma interferon (MIG), CXCL9 (gene 4283)
Description: BSK_BE3C_MIG: BioMAP Diversity Plus: BE3C Assay for Monokine induced gamma interferon (MIG) Biomarker Activity (AID 2283035).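 For outcome: MIG protein measured by ELISA in BE3C cultures after 24 h of dosing.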 Particulars: primary human bronchial epithelial cells; actives raise or lower the signal. In a few lines:
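Dose cells (human primary bronchial epithelial), incubate 24 h, quantify MIG by ELISA, then fit concentration–response in both directions relative to DMSO control.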

Read-out in test [15]: Plasminogen activator inhibitor-1 (PAI1), SERPINE1 (gene 5054)
As to the kind of experiment: BSK_BE3C_PAI1: BioMAP Diversity Plus: BE3C Assay for Plasminogen activator inhibitor-1 (PAI1) Biomarker Activity (AID 2283037). Particulars: primary human bronchial epithelial cells; actives raise or lower the signal. In a few lines: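 In this multiplexed primary-cell system, bronchial epithelial cells receive test chemical and are sampled at 24 h. PAI-1 is read by ELISA, with DMSO serving as negative control for bidirectional fitting.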

Read-out in test [16]: urokinase plasminogen activator (uPA), PLAU (gene 5328)
As to the kind of experiment: BSK_BE3C_uPA: BioMAP Diversity Plus: BE3C Assay for urokinase plasminogen activator (uPA) Biomarker Activity (AID 2283038).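 For outcome: uPA protein level quantified by ELISA in cell cultures; uPA read one day after compound addition.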 The following applies: primary human bronchial epithelial cells; actives raise or lower the signal. Summed up:
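Using confluent primary human lung bronchial epithelial cultures, we dosed chemicals, waited 24 h, then ran a uPA ELISA, fitting bidirectionally against DMSO.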

Read-out in test [17]: Urokinase-type plasminogen activator receptor (uPAR), PLAUR (gene 5329)
Description: BSK_BE3C_uPAR: BioMAP Diversity Plus: BE3C Assay for Urokinase-type plasminogen activator receptor (uPAR) Biomarker Activity (AID 2283039).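 For outcome: uPAR protein level measured by ELISA on the cells; cells exposed to compound for one day before measurement.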 The following applies: primary human bronchial epithelial cells; actives raise or lower the signal. Summed up:
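Chemically treated human bronchial epithelial cells (lung primary) are assayed for uPAR by ELISA after 24 h, with data fitted in both directions using DMSO as negative control.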

Read-out in test [18]: Interleukin-6 (IL6), IL6 (gene 3569)
As to the kind of experiment: BSK_CASM3C_IL6: BioMAP Diversity Plus: CASM3C Assay for Interleukin-6 (IL6) Biomarker Activity for (AID 2283040). The following applies: primary human coronary artery smooth muscle cells; actives raise or lower the signal.

A short description of test [19]: BSK_3C_Vis: BioMAP Diversity Plus: 3C Assay for Morphology Visualization (AID 2283025).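 For AC50: light microscopy image of cell morphology used as background control.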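 Note: fitted both ways so gain or loss versus DMSO counts.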 Particulars: primary human endothelial cells (HUVEC). Summed up:
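Light-microscopy morphology readout, 24 h exposure, human primary umbilical vein endothelium; analysed relative to DMSO with bidirectional fitting.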

Read-out in test [20]: Transforming growth factor beta 1 (TGFb1), TGFB1 (gene 7040)
As to the kind of experiment: BSK_BE3C_TGFb1: BioMAP Diversity Plus: BE3C Assay for Transforming growth factor beta 1 (TGFb1) Biomarker Activity (AID 2283036;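 for outcome: TGF-b1 protein level measured by ELISA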). Particulars: primary human bronchial epithelial cells; actives raise or lower the signal. In a few lines: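 TGF-b1 measured via ELISA, 24 h after chemical dosing of human bronchial epithelial cells (BE3C). Overt cytotoxicity assessed in parallel by SRB (0.1%, TCA-fixed, 560 nm); analysis bidirectional relative to DMSO.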

Our source for the outcome and AC50 values is PubChem BioAssay (EPA / NIEHS).

Results filed as inconclusive are left out. The source made the active and inactive calls. Rule for the calls, unless noted: active = hit-call score of the fitted dose curve at least 0.9, where 1 is the maximum; inactive = score below 0.9.

For orientation: AC50 means the concentration giving half of the maximal activity seen.

human Vitamin D Receptor (VDR), VDR (gene 7421), sequence (P11473 whole entry, looked up): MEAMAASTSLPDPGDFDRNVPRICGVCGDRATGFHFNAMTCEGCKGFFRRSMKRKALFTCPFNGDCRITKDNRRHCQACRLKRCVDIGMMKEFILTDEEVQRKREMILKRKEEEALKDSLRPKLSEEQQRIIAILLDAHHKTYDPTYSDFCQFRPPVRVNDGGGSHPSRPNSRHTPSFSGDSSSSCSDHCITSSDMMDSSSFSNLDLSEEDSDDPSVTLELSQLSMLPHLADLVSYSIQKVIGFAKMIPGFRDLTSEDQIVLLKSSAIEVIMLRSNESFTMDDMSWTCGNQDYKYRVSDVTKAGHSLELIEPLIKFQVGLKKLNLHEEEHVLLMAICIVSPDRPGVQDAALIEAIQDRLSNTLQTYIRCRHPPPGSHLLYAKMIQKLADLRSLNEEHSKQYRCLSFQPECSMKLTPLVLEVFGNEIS

For the molecule `CC(=O)OCCC(C)CC(C)(C)C` (stereo not given), the outcome in test [1], in [2], in test [3], in [4], in [5] and in [6] was inactive. Further, the result in test [7], in test [8], in test [9], in test [10], in test [11] and in test [12] was inactive. Also, the result in test [13], in test [14], in [15], in test [16], in test [17] and in test [18] was inactive.
As to `CCCCCCCCCCCCCCCCCC(=O)OCC(CC)CCCC` (stereo not given), the outcome in test [1], in test [2], in [3], in test [4], in test [19] and in test [5] was inactive. The outcome in test [6], in test [7], in [8], in test [9], in test [10] and in test [11] was inactive. Further, the outcome in [12], in test [13], in test [14], in test [20], in [16] and in test [17] was inactive. For the same molecule, the outcome in test [18] was inactive. Moreover, the half-maximal activity concentration (AC50) in test [15] was 0.25 µM (active).
For the molecule `CCCCC/C=C/C=C/C=O`, the AC50 in test [1] is 36.5 µM (active); in test [3], 31.1 µM (active); in [19], 37.4 µM (active); in test [5], 27.1 µM (active); in test [6], 30.5 µM (active); in [7] it was 30.3 µM (active). Further, the AC50 was 35.6 µM (active) in test [9]; 20 µM (active) in test [10]; 20 µM (active) in test [11]; 33.3 µM (active) in test [12]; 28.4 µM (active) in test [13]; 34.3 µM (active) in [14]. Further, the half-maximal activity concentration (AC50) in [16] was 31.3 µM (active). Besides, the outcome in test [4], in [8], in [20], in test [15], in test [17] and in test [18] was inactive.
Take `C=CCOC(=O)CCC1CCCCC1`: the result in test [1], in test [2], in test [3], in [4], in [5] and in test [6] was inactive. The outcome in test [7], in [8], in [9], in [10], in test [11] and in test [12] was inactive. Besides, the result in [13], in [14], in [15], in test [16], in test [17] and in test [18] was inactive.
Consider `CC(=O)/C=C/C1=C(C)CCCC1(C)C`, for which the outcome in test [1], in test [2], in test [3], in [4], in test [19] and in [5] was inactive. For the same molecule, the outcome in [6], in test [7], in test [8], in [9], in test [10] and in test [11] was inactive. The outcome in test [12], in [13], in test [14], in [20], in [15] and in [16] was inactive. Also, the outcome in test [17] and in test [18] was inactive.
`C=C(C)C(=O)O[C@H]1C[C@@H]2CC[C@@]1(C)C2(C)C`: the concentration at half-maximal activity (AC50) in test [1] is 34.7 µM (active); in test [3] it was 13.8 µM (active); in test [4] it was 20 µM (active); in test [19], 12.5 µM (active); in [5] it was 11.3 µM (active); in [6], 10.9 µM (active). Besides, the AC50 was 34.7 µM (active) in test [7]; 9.5 µM (active) in test [9]; 5.29 µM (active) in test [10]; 20 µM (active) in test [11]; 10.1 µM (active) in test [12]; 33.2 µM (active) in test [13]. The AC50 is 30.4 µM (active) in test [14]; 26.4 µM (active) in test [20]; 20 µM (active) in [15]; 20 µM (active) in test [16]; 32.2 µM (active) in test [17]; 13 µM (active) in test [18]. In addition, the call in [2] and in [8] was inactive.
